Assay results reported in PubChem BioAssay AID1345085 (National Center for Advancing Translational Sciences (NCATS), 2018).
Records with an inconclusive call do not appear. Active and inactive are the calls of the source. Calls come from the whole dose curve; as a rule, active = well fitted cell-killing curve with a large enough effect; inconclusive = small, poorly fitted or top-dose-only effect, or effect the other way; inactive = no such curve, though single readings can be large or run the other way.

test system: HeLa; assay: Confirmatory qHTS for gynecologic anti-cancer compounds from libraries of approved drugs and bioactive compounds; settings: gynecologic cancer cell panel viability, ATPlite luminescence, 48 h; series mostly up to 57.6 µM; note: nearly all actives have a fitted effect of over 55% in size
From the text: National Center for Advancing Translational Sciences [NCATS] Assay Overview: Chemotherapeutic drug responses vary from cancer to cancer and from patient to patient. These variations could be caused by a number of factors including patient genomic background, tumor mutations, tumor heterogeneity, and aspects of drug treatment. Chemotherapeutic drug resistance is also a common issue and can lead to ineffective treatment and patient death. Here we have profiled the cell killing effects of thousands of compounds to characterize the responses in three gynecological cancers, identify cancer-selective compounds, and understand the diversity of responses to these compounds from pan-cancer suppressors to single cell line selective compounds. In this assay, we screened a 7,914 compound drug library that included approved drug and bioactive compounds in six ovarian, three cervical, and two placental cancer cell lines using the ATPlite assay for cell viability. ATPlite is a luminescence based assay reliant on the conversion of a luciferase substrate to light in the presence of ATP. As a cytotoxic compound will suppress growth and decrease the number of cells, the concentration of ATP will decrease, and less light signal will be detected in the well. Hits were selected from the primary screen for follow-up confirmation. For the confirmation screens, the ovarian cancer cell lines included CAOV-3, SK-OV-3, SW 626, ES-2, PA-1, and TOV-21G. The cervical cancer cell lines included HeLa, Ca Ski, and C-33 A. The placental cancer cell lines included JEG-3 and JAR. HEK 293T cells were used as the control cell line to determine the selectivity index. The ATPlite assay was used to determine the IC50 values.
Assay Protocol Summary: 1,000 cells in 4 uL of media were dispensed into white, solid bottom 1536-well plates using a Multidrop Combi (Thermo Scientific). The Assay plates were incubated for 16 hours at 37 C with 5% CO2 in assay plates, followed by the addition of 23 nL of DMSO or drug dissolved in DMSO. . Each compound was assayed in 11 concentrations (1:3 dilution) from 57.5 uM to 0.977 nM, using the automated Wako 1536 Pin Tool workstation and incubated at 37 C with 5% CO2 48 hours. 4 uL of ATPlite, the ATP monitoring reagent, was then added to the each well of the assay plates using the Multidrop Combi reagent dispenser followed by incubation for 15 minutes at room temperature. The resulting luminescence was measured using the ViewLux plate reader.
Potency is the fitted concentration of half-maximal effect.

| Compound | Potency |
| --- | --- |
| CN1CCN(Cc2ccc(NC(=O)Nc3ccc(Oc4cc(NC(=O)C5CC5)ncn4)cc3)cc2C(F)(F)F)CC1 | 0.306 µM (active) |
| CN(C)CC/C=C1\c2ccccc2COc2ccccc21 | inactive |
| S=c1nc[nH]c2nc[nH]c12 | 3.43 µM (active) |
| Nc1ncnc2c1ncn2[C@@H]1O[C@H](CO)C[C@H]1O | inactive |
| CC[C@]1(O)C[C@H]2CN(CCc3c([nH]c4ccccc34)[C@@](C(=O)OC)(c3cc4c(cc3OC)N(C=O)[C@H]3[C@@](O)(C(=O)OC)[C@H](OC(C)=O)[C@]5(CC)C=CCN6CC[C@]43[C@@H]65)C2)C1 | 0.273 µM (active) |
| CN1CCCC(n2nc(Cc3ccc(Cl)cc3)c3ccccc3c2=O)CC1 (stereo not given) | inactive |
| COc1cc2c(cc1-c1c(C)noc1C)ncc1[nH]c(=O)n(C(C)c3ccccn3)c12 (stereo not given) | 0.544 µM (active) |
| CN(c1nccc(=O)[nH]1)C1CCN(c2nc3ccccc3n2Cc2ccc(F)cc2)CC1 | inactive |
| C#C[C@]1(O)CC[C@H]2[C@@H]3CCC4=CC(=O)CC[C@@H]4[C@H]3CC[C@@]21CC | 3.85 µM (active) |
| COc1cc(N2CCC(N3CCN(C)CC3)CC2)ccc1Nc1ncnc(Nc2ccccc2S(=O)(=O)C(C)C)n1 | 8.63 µM (active) |
| CCOc1cc2ncc(C#N)c(Nc3ccc(F)c(Cl)c3)c2cc1NC(=O)/C=C/CN(C)C | 24.3 µM (active) |
| c1nc2nc(Nc3ccc(N4CCOCC4)cc3)nc(NC3CCCCC3)c2[nH]1 | 1.88 µM (active) |
| COc1cc(Nc2ncc3c(n2)-c2ccc(Cl)cc2C(c2c(F)cccc2OC)=NC3)ccc1C(=O)O | 0.685 µM (active) |
| CCCc1nn(C)c2c(=O)[nH]c(-c3cc(S(=O)(=O)N4CCN(C)CC4)ccc3OCC)nc12 | inactive |
| COc1ccc(-c2nc3ccc(C4=NNC(=O)CC4C)cc3[nH]2)cc1 (stereo not given) | 19.3 µM (active) |
| COc1ccc(CCC(=O)c2c(O)cc(O[C@@H]3O[C@H](CO)[C@@H](O)[C@H](O)[C@H]3O[C@@H]3O[C@@H](C)[C@H](O)[C@@H](O)[C@H]3O)cc2O)cc1O | inactive |
| CCN(CC)CCOc1ccc(/C(=C(\Cl)c2ccccc2)c2ccccc2)cc1 | 79.4 µM (active) |
| C=CC(=O)Nc1cccc(Oc2nc(Nc3ccc(N4CCN(C)CC4)cc3)ncc2Cl)c1 | 6.85 µM (active) |
| Fc1cc(-c2cccc3ncc(-c4cnn(C5CCNCC5)c4)nc23)cc(F)c1CN1CCOCC1 | 24.3 µM (active) |
| NS(=O)(=O)c1ccc(Nc2nc(OCC3CCCCC3)c3[nH]cnc3n2)cc1 | 24.3 µM (active) |

| Compound | Potency |
| --- | --- |
| Cc1cc(Nc2cc(N3CCN(C)CC3)nc(Sc3ccc(NC(=O)C4CC4)cc3)n2)n[nH]1 | 1.09 µM (active) |
| CNCc1ccc(-c2[nH]c3cc(F)cc4c3c2CCNC4=O)cc1 | inactive |
| CCN1CCN(Cc2ccc(-c3cc4c(NC(C)c5ccccc5)ncnc4[nH]3)cc2)CC1 (stereo not given) | 30.6 µM (active) |
| CNC1CCC(N(Cc2cccc(-c3ccncc3)c2)C(=O)c2sc3ccccc3c2Cl)CC1 (stereo not given) | 27.3 µM (active) |
| COc1c(C)c2c(c(O)c1C/C=C(\C)CCC(=O)OCCN1CCOCC1)C(=O)OC2 | 2.43 µM (active) |
| CCN[C@H]1C[C@H](C)S(=O)(=O)c2sc(S(N)(=O)=O)cc21 | inactive |
| CC[C@@]1(O)C(=O)OCc2c1cc1n(c2=O)Cc2cc3cc(O)ccc3nc2-1 | 0.968 µM (active) |
| CC(C)C[C@H](NC(=O)[C@@H](NC(=O)c1cccc(-c2ccccc2)n1)[C@@H](C)O)B(O)O | 24.3 µM (active) |
| Cc1ccc2nc(N)[nH]c(=O)c2c1Sc1ccncc1 | 8.63 µM (active) |
| O=C(Nc1cccnc1)N1CCC(Cc2cccc(Oc3ccc(C(F)(F)F)cn3)c2)CC1 | 3.85 µM (active) |
| NC(=O)c1cccc2cn(-c3ccc([C@@H]4CCCNC4)cc3)nc12 | inactive |
| O=C(c1ccc(/C=C/c2n[nH]c3ccccc23)cc1)N1CCNCC1 | 3.43 µM (active) |
| Nc1ccc(-c2ccc3ncc4ccc(=O)n(-c5cccc(C(F)(F)F)c5)c4c3c2)cn1 | 0.385 µM (active) |
| CN(NC(=O)CC(=O)NN(C)C(=S)c1ccccc1)C(=S)c1ccccc1 | 0.122 µM (active) |
| Cc1[nH]c2ccccc2c1CCNCc1ccc(/C=C/C(=O)NO)cc1 | 0.432 µM (active) |
| Cc1cnc(Nc2cccc(CN3CCOCC3)c2)nc1Nc1cccc(S(=O)(=O)NC(C)(C)C)c1 | 1.72 µM (active) |
| Cn1cc(-c2ccc3ncc(Cc4ccc5ncccc5c4)n3n2)cn1 | inactive |
| O=C(/C=C/c1cccc(S(=O)(=O)Nc2ccccc2)c1)NO | 5.3 µM (active) |
| Cc1cc(SCc2sc(-c3ccc(C(F)(F)F)cc3)nc2C)ccc1OCC(=O)O | inactive |
| COCCOc1ccc2c(c1)ncn2-c1ccc2cccc(N3CCC(N)CC3)c2n1 | 12.2 µM (active) |
